# In the supplement of paper PMC6555819:
# Tested on: RARg:RXRa (NR concentration 270 nM, RXRa partner concentration 90 nM)
# Test: PBM binding z-score (relative to random genomic background probes); higher = stronger binding; sequences stand for … in GC…GCGATTGACAGCGTAGAATGAAGG
# Summary of the method: (§1)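 Probes were double-stranded and carried 34-nt variable regions with direct-repeat seeds, single-nucleotide variants, half-site ablations and random human genomic background sequences, printed on custom Agilent 4×180K protein-binding microarrays. Arrays were incubated 1 h with ligand-free nuclear receptor dimers in PBS pH 7.4, 2% milk, 0.02% Triton X-100, 1 mM DTT, 0.2 mg/mL BSA and 0.4 mg/ml salmon testes DNA. Antibodies against each partner (one per run) detected binding, and scanned fluorescence was regression-normalized. Binding z-scores use the random background probes as reference.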
row,Sequence,PBM binding z-score
1,CGTCCAAGGTTAGAGAGGTCAGTGAATGCCGAGT,3.53
2,TCTAGCTGGCCAGAGGGTCACTCAAGAGGTACGG,2.07
3,TCTATTAGTTGAGTAGGGCAACCGAAACAGCGGA,0.16
4,GGAACGAGGGCAAAGTTGAGAGCATCTGTCGACG,2.51
5,CCTATGAGTTGACCATAAGGGCAACCGAAGCTCG,2.18
6,CAAACTAGGTCACGAAAGGTCAAAGTAGAATGAC,7.93
7,GCTAGCAGGACATTTGGGTCACTCAATGACGGGC,0.785
8,GCGACTGGGGCAAAGCAGGTTACCAAAAGGTTGG,0.739
9,CCTAGTTCGTCAGGAGGTCACACACCGGATATGA,6.37
10,GCTGCTAGGTCAATTGATGGTCAGCTAAAGCTCG,4.28
11,TCTTGTACATCAAAGGTTAAGAAAGCCGAAGCCT,1.84
12,ACTAGTTGGTCAGCTGACGTCACACACAATTCGG,0.549
13,ATATGTAGGTTATCGGGTCGTTCAGTTTGCGCAT,1.39
14,TCTTGTAGATCCATAGAGGTTAAGAAAGTGCGCT,0.611
15,TCTGCTAGGTCACCGATGGTCAGCTAATCTGCTA,4.74
16,AGTCAAAGTTCAGGACGAGCTAACGTAAAGCACG,4.22
17,ACTATGAGTTGACTTAGGGCAACCGATACGACGC,1.07
18,CCTACTGGGCCAAAAAGGTCATTGACGCCGATAA,4.59
19,GCGACTGGGGCACCAGCAGGTTACCATAACTTAA,1.13
20,TGTCAAAGTTCAAGGGTAACGTAAGTATCCACAC,5.81

row,Sequence,PBM binding z-score
1,CCTACTGGGTCAAAAAGGTCATTGATGCCGATAA,6.12
2,TTACCAGGGTGAGCTGAGGTCGTTGATCCAACTC,1.08
3,TCTTGTACATCAACAGGAGGTTAAGAAAGATCGA,0.549
4,TCTTGTAGATCAACAGGAGGTTATGAAAGATCGA,0.765
5,TCATATAGGTAATACAGGTGGAAGTCGGCATCTA,0.56
6,GCTATTAGTTGAAAGGGCCACCGAATGATTCTCG,0.331
7,CCTATTAGTTGACTATAAGGGCAACCGAAGCTCG,1.15
8,TATACAGGGTCAAAGGACAGAGTACGAATGTCGA,5.29
9,CCTCGGAGGACAACAAGAGGTCAGAGCTGCCAGA,4.13
10,TCTATTAGTTGAAGCGCAACCGACGAGTCCGTTT,-0.0942
11,ACAATGAGGTTATACGTAGATCAGGGAAGAAAGT,1.89
12,ATCTCTAGGTAACCAAGTTAAGTGAATGCCGAAC,0.245
13,ATCTCCAGGTAACCAAGTTCAGTGAATGCCGAAC,0.664
14,TCTACTAGGTCAGTTGGTCAGCTAACGAGCTGCC,2.74
15,GCATATAGGTAATACAAGTTGAAAGTCCGATTGT,0.232
16,TAGCCTAGGTCATGGGCCAATATACCACGCGAAC,4.22
17,GCGACTGGGGCAAAGCAGGTTACCCTAAGGTTGG,0.329
18,CAAACTAGGTCACCGGAACGTCAAAGTCCGCATG,4.82
19,ATCTCTAGTTAAAAGTTCAGTGAATCCCGAGGAT,1.3
20,ATACCAAGGAGATCGTGAGGTCGTTGATACTAAC,0.264

# Tested on: RARg homodimer (NR concentration 270 nM)
# Test: as above
# Summary of the method: as §1
row,Sequence,PBM binding z-score
1,CGTCCAAGGTTAGAGAGGTCAGTGAATGCCGAGT,4.13
2,TCTAGCTGGCCAGAGGGTCACTCAAGAGGTACGG,1.43
3,TCTATTAGTTGAGTAGGGCAACCGAAACAGCGGA,0.294
4,GGAACGAGGGCAAAGTTGAGAGCATCTGTCGACG,1.87
5,CCTATGAGTTGACCATAAGGGCAACCGAAGCTCG,1.09
6,CAAACTAGGTCACGAAAGGTCAAAGTAGAATGAC,8.94
7,GCTAGCAGGACATTTGGGTCACTCAATGACGGGC,0.992
8,GCGACTGGGGCAAAGCAGGTTACCAAAAGGTTGG,0.527
9,CCTAGTTCGTCAGGAGGTCACACACCGGATATGA,4.42
10,GCTGCTAGGTCAATTGATGGTCAGCTAAAGCTCG,4.03
11,TCTTGTACATCAAAGGTTAAGAAAGCCGAAGCCT,1.06
12,ACTAGTTGGTCAGCTGACGTCACACACAATTCGG,0.913
13,ATATGTAGGTTATCGGGTCGTTCAGTTTGCGCAT,1.28
14,TCTTGTAGATCCATAGAGGTTAAGAAAGTGCGCT,0.378
15,TCTGCTAGGTCACCGATGGTCAGCTAATCTGCTA,5.73
16,AGTCAAAGTTCAGGACGAGCTAACGTAAAGCACG,4.84
17,ACTATGAGTTGACTTAGGGCAACCGATACGACGC,1.2
18,CCTACTGGGCCAAAAAGGTCATTGACGCCGATAA,4.36
19,GCGACTGGGGCACCAGCAGGTTACCATAACTTAA,0.678
20,TGTCAAAGTTCAAGGGTAACGTAAGTATCCACAC,6.14

row,Sequence,PBM binding z-score
1,CCTACTGGGTCAAAAAGGTCATTGATGCCGATAA,5.84
2,TTACCAGGGTGAGCTGAGGTCGTTGATCCAACTC,0.39
3,TCTTGTACATCAACAGGAGGTTAAGAAAGATCGA,0.344
4,TCTTGTAGATCAACAGGAGGTTATGAAAGATCGA,0.211
5,TCATATAGGTAATACAGGTGGAAGTCGGCATCTA,0.449
6,GCTATTAGTTGAAAGGGCCACCGAATGATTCTCG,0.583
7,CCTATTAGTTGACTATAAGGGCAACCGAAGCTCG,0.934
8,TATACAGGGTCAAAGGACAGAGTACGAATGTCGA,5.03
9,CCTCGGAGGACAACAAGAGGTCAGAGCTGCCAGA,3.8
10,TCTATTAGTTGAAGCGCAACCGACGAGTCCGTTT,-0.507
11,ACAATGAGGTTATACGTAGATCAGGGAAGAAAGT,1.55
12,ATCTCTAGGTAACCAAGTTAAGTGAATGCCGAAC,0.306
13,ATCTCCAGGTAACCAAGTTCAGTGAATGCCGAAC,0.86
14,TCTACTAGGTCAGTTGGTCAGCTAACGAGCTGCC,3.58
15,GCATATAGGTAATACAAGTTGAAAGTCCGATTGT,0.481
16,TAGCCTAGGTCATGGGCCAATATACCACGCGAAC,4.2
17,GCGACTGGGGCAAAGCAGGTTACCCTAAGGTTGG,0.427
18,CAAACTAGGTCACCGGAACGTCAAAGTCCGCATG,5.62
19,ATCTCTAGTTAAAAGTTCAGTGAATCCCGAGGAT,1.76
20,ATACCAAGGAGATCGTGAGGTCGTTGATACTAAC,0.458
